KCC2 mod: modulates chloride dependent transport by human KCC2. B-score of Tl+ flux slope (higher = more flux/activation; lower = inhibition) at 10 µM. KCC2 cells, thallium flux FluoZin-2 fluorescence. 190,000 compounds, 2.2% hits. AID 1456;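 active means thallium flux slope and its plate-corrected score both differing from the plate sample mean at a set confidence after two filtering rounds, in either direction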;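 further: slope of fluorescence scaled to starting intensity during 10 to 20 s after thallium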
Insulin prom inh: TRM-6 insulin promoter activity inhibition; 130,000 compounds, 0.9% hits; inhibition, % at 2 µM; TRM-6 cells (human fetal islet line), insulin promoter-eGFP reporter, imaging; reporter expression induced with tamoxifen;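 active means inhibition above the mean plus 3 SD, with well images judged a real hit on visual review, cut at about 60% in these data, passing the limit was not always enough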
Ins promoter up: MIN6 insulin promoter up-regulation. MIN6 insulin promoter-GFP reporter, high-content imaging; stronger effect = higher value. z-score at 5 µM. 190,000 compounds, 0.3% hits;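 active means z-score above 3 at 5 µM with at least 500 cells counted in the well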
Lmaj promast: Leishmania major promastigote growth inhibition | 200,000 compounds, 9% hits | Leishmania major promastigotes, resazurin fluorescence viability | inhibition, % at 10 µM | AID 1063; in the data active means inhibition above about 50%;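 further: promastigotes grown with compound for 44 hours at 28 °C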
ROMK primary: human ROMK K+ channel modulation, primary screen; B-score at 10 µM; 130,000 compounds, 2% hits; Tet-inducible ROMK, thallium flux fluorescence; actives lie on both sides;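 active means signal ratio slope over the read window, or its plate-corrected B-score, at least 3 SD from the plate mean, either direction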;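 further: B-score of the F/F0 ratio slope over 7 to 12 s after thallium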
Target sequence (P48048 whole entry, looked up): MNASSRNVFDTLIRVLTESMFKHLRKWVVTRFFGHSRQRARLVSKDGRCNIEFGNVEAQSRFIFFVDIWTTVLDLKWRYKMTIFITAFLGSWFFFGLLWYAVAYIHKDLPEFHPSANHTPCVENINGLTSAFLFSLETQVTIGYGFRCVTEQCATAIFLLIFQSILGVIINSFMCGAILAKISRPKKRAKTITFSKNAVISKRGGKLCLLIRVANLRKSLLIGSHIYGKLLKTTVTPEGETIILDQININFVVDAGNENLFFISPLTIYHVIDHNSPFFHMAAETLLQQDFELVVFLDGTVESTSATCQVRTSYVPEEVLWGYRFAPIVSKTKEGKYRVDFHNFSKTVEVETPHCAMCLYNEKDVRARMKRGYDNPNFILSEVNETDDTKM
WT yeast gro inh: growth inhibition of WT yeast, mitochondrial fusion screen; mitochondrial fusion phenotypic screen, WT strain; inhibition, % at 10 µM; 190,000 compounds, 2.1% hits; AID 1362; in the data active means inhibition above about 58%; tested in S. cerevisiae
* hit, by the source's call; nt = not tested or not shown. In the library only some 12% were active in any assay of this set; here they are far more common.

SMILES	KCC2 mod	Insulin prom inh	Ins promoter up	Lmaj promast	ROMK primary	WT yeast gro inh
O=C(NNc1ccc(O)cc1)c1ccc(Br)cc1	0.32	nt	-1.2	98*	0.73	24
COC(=O)C1=C(C)N(c2ccc(C(=O)OC)cc2)C(=O)C1	0.022	-7	1.3	24	0.17	1
Cc1cc(C)n(CC(=O)N/N=C/c2ccco2)n1	-0.13	14	0.14	-4	nt	14
O=C(/C=C/c1ccccc1Cl)c1ccccc(=O)c1O	31*	-142	-3.1	100*	-4.2*	-17
COc1ccc(-c2ccccc2)cc1NCc1ccc(OC)c(OC)c1	-0.022	53	-0.47	99*	-0.65	39
COCCNCCOCCOc1ccc(Cl)c(C)c1	-0.38	-26	-0.32	100*	-1.2	6
O=C(C1=C[C@@H](c2csc3ccccc23)C[C@@H](OCc2ccc(CO)cc2)O1)N1CCN(Cc2ccc3c(c2)OCO3)CC1	-0.35	nt	0.15	73*	nt	-6
COc1ccc(C(C)=O)cc1CN1C(=O)NC(CC(C)C)C1=O (stereo not given)	0.17	25	-0.49	-7	0.27	-4
CCOC(=O)c1ccc(S(=O)(=O)N2CCN(C3CCCC3)CC2)cc1	-0.27	-6	-0.04	90*	-0.52	-10
Cc1ccc(S(=O)(=O)c2cc3c(=O)n4ccccc4nc3n(Cc3ccco3)c2=N)cc1C	-0.69	-6	nt	56*	-0.85	3
CCCn1c(C)cc(/C=C(\C#N)C(=O)OCC(=O)Nc2cccc(OC)c2)c1C	-0.27	26	0.23	61*	-0.21	18
COC(=O)CN(c1ccc2c(c1)OCCO2)S(=O)(=O)c1ccccc1	-0.39	60	0.56	2	nt	73*
CC(C(=O)Nc1cccc([N+](=O)[O-])c1)N1CCN(C/C=C/c2ccccc2)CC1 (stereo not given)	-1.3	-12	1.1	82*	nt	25
CC(=O)OC1CCC2(C)C(COc3ccc4ccc(=O)oc4c3)C(C)(O)CCC2C1(C)C (stereo not given)	2.4	nt	-0.66	99*	0.61	13
CC(=O)Nc1ccc(NC(=O)CSc2nnc(-c3ccccc3)n2Cc2ccc3c(c2)OCO3)cc1	-1.1	-16	-0.52	-3	nt	66*
Cc1ccc(NC(=S)NC2CC3CCC(C2)N3Cc2ccco2)cc1C (stereo not given)	0.27	nt	-0.36	100*	nt	1
CCOC(=O)c1c(-c2ccc(OC)cc2)csc1NC(=O)CSc1ccccc1	0.22	-44	nt	8	1.9	-45
FC(F)(F)c1cccc(NC(=S)N2CCN(c3cccc(C(F)(F)F)c3)CC2)c1	0.67	-7	0.84	-6	nt	27
O=c1c(-n2cncn2)c[nH]n1-c1cccc(Cl)n1	-0.24	92*	0.08	-5	0.82	15
COc1ccc(-c2c(C)nn(-c3ccccc3)c2N)cc1	nt	0	-0.06	2	-0.68	-1
CCCC12CN3CCN(CC(C3)/C1=N\NC(=O)c1ccccc1Cl)C2	1	nt	nt	1	0.71	-3
Cc1ccc(C)c(NC(=O)CSc2nc3ccc(N4C(=O)c5ccccc5C4=O)cc3s2)c1	1.3	-3	2	99*	-0.2	8
O=C(Nc1ccc2oc(Cc3ccc(Cl)cc3)nc2c1)c1cccnc1	-0.19	52	0.17	14	nt	-3
C/C(=N\O)C(=O)NCCN1CCCCC1	0.43	19	0.06	-5	nt	0
COc1ccc(-n2c(C)cc(C(=O)CN3CCCCC3)c2C)cc1	0.36	43	0.42	1	-0.4	-10
SMILES	KCC2 mod	Insulin prom inh	Ins promoter up	Lmaj promast	ROMK primary	WT yeast gro inh
CCCN(CCC)C(=O)Cn1c(=O)n(CCCCC(=O)NCc2ccco2)c(=O)c2ccccc21	0.51	5	-0.06	-3	0.79	-1
Cc1cc(OCC(=O)NCCO)cc(C)c1Cl	-0.27	-22	0.09	-2	nt	4
CC(C)(C)c1nc(SCC(=O)NCc2cccs2)c2ccccc2n1	-0.67	-33	-1.5	8	-0.31	3
CCC(=O)NC(=S)NNC(=O)c1ccc(NC(=O)c2ccccc2)cc1	-0.95	22	-0.61	99*	-0.17	7
Cc1cccc(NC(=S)NNC(=O)c2ccco2)c1	nt	-12	0.46	-5	nt	-5
CC1(C)CC2CC(C)(CN2S(=O)(=O)c2ccc(C(=O)Nc3ccc(Cl)c(S(=O)(=O)N4CCOCC4)c3)cc2)C1 (stereo not given)	nt	39	0.51	97*	nt	13
Cc1c(N=C2C=CC(=O)c3ccccc32)c(=O)n(-c2ccccc2)n1C	-1.1	nt	0.29	101*	-1.8	13

Screening data deposited in PubChem BioAssay by several laboratories.
